Source: the supplement of paper PMC10412459

Tested on: K562 SF3B1 K700E vs K562 SF3B1 WT
Assay: surviving fraction ratio K562 SF3B1 K700E / K562 SF3B1 WT (each relative to DMSO); higher = less selective killing of SF3B1 K700E cells
Conditions: 5 days
Experimental: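 Drug-sensitivity screen of an in-house 80-compound library in isogenic K562 SF3B1 K700E versus SF3B1 WT cells. 250 cells/well in 384-well plates were exposed 24 h after seeding to 0.5-1000 nM compound for 5 days, and viability was read by CellTiter-Glo. Surviving fraction is relative to DMSO, and the value is the ratio of surviving fraction in K700E to WT cells; the paper calls ratio <0.6 with P<0.01 selective.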

SMILES	surviving fraction ratio K562 SF3B1 K700E / K562 SF3B1 WT (0.1nM)	surviving fraction ratio K562 SF3B1 K700E / K562 SF3B1 WT (0.2nM)	surviving fraction ratio K562 SF3B1 K700E / K562 SF3B1 WT (1nM)	surviving fraction ratio K562 SF3B1 K700E / K562 SF3B1 WT (2nM)	surviving fraction ratio K562 SF3B1 K700E / K562 SF3B1 WT (10nM)	surviving fraction ratio K562 SF3B1 K700E / K562 SF3B1 WT (20nM)	surviving fraction ratio K562 SF3B1 K700E / K562 SF3B1 WT (100nM)	surviving fraction ratio K562 SF3B1 K700E / K562 SF3B1 WT (200nM)	surviving fraction ratio K562 SF3B1 K700E / K562 SF3B1 WT (0.5nM)	surviving fraction ratio K562 SF3B1 K700E / K562 SF3B1 WT (5nM)	surviving fraction ratio K562 SF3B1 K700E / K562 SF3B1 WT (50nM)	surviving fraction ratio K562 SF3B1 K700E / K562 SF3B1 WT (500nM)	surviving fraction ratio K562 SF3B1 K700E / K562 SF3B1 WT (1000nM)
C[C@]12O[C@H](C[C@]1(O)CO)n1c3ccccc3c3c4c(c5c6ccccc6n2c5c31)CNC4=O [lestaurtinib]	0.691	0.885	0.8	0.895	0.877	0.855	0.823	0.907	–	–	–	–	–
CC/C(=C(\c1ccc(O)cc1)c1ccc(OCCN(C)C)cc1)c1ccccc1 [4-OH-tamoxifen]	–	–	0.875	–	0.778	–	0.923	–	0.874	0.857	1	0.884	0.993
CCCS(=O)(=O)Nc1ccc(F)c(C(=O)c2c[nH]c3ncc(Cl)cc23)c1F	–	–	1.07	–	0.874	–	0.998	–	1.33	1.13	1.13	1.1	1.06
C=CCNC1=C2C[C@@H](C)C[C@H](OC)[C@H](O)[C@@H](C)/C=C(\C)[C@H](OC(N)=O)[C@@H](OC)/C=C\C=C(/C)C(=O)NC(=CC1=O)C2=O	–	–	0.993	–	0.776	–	1.81	–	1.01	0.811	0.41	1.31	1.24
CN(C)CC[C@H](CSc1ccccc1)Nc1ccc(S(=O)(=O)NC(=O)c2ccc(N3CCN(Cc4ccccc4-c4ccc(Cl)cc4)CC3)cc2)cc1[N+](=O)[O-]	–	–	0.762	–	0.841	–	0.819	–	0.745	0.761	0.902	0.908	0.796
